According to PubChem BioAssay (Tox21):
Records with an inconclusive call do not appear. Entries that show only a call come without a potency. Active and inactive are the calls of the source. The call rests on the fitted dose curve; in most records, active means well fitted cell-killing curve with a large enough effect in the repeat runs; inconclusive means weak or mixed curves, or effect the other way; inactive means flat fitted curve, though single readings scatter.

test: cAMP Responsive Elements (CRE) small molecule antagonists, cell-based qHTS assay: qHTS cell viability counter screen (AID 2060913); settings: CRE-bla HEK293T viability, CellTiter-Glo luminescence, 5 h; series mostly up to 92.4 µM; further: nearly all actives have a fitted effect of over 40% in size
Method in brief: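 Cytotoxicity read in the same wells as the CRE-bla HEK293T antagonist assay: after 3 h compound with 0.25 uM NKH477 final and 2 h beta-lactamase substrate, CellTiter-Glo luminescence measured.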

Compound | Potency
COc1ccc2c(c1OC)C(=O)O[C@@H]2[C@H]1c2cc3c(cc2CCN1C)OCO3 | inactive
Cc1nnc2n1-c1sc(CCC(=O)N3CCOCC3)cc1C(c1ccccc1Cl)=NC2 | inactive
Cc1ccc(Cl)c(O)c1 | inactive
O=C(O)c1nn(Cc2ccc(Cl)cc2Cl)c2ccccc12 | inactive
CCN(CC)C1CCCCC1 | inactive
CN1CC[C@]23c4c5ccc(O)c4O[C@H]2[C@@H](O)C=C[C@H]3[C@H]1C5 | inactive
CC(C)(C)NC[C@H](O)c1ccc(O)cc1Cl | inactive
CNC(=O)O/N=C(\SC)C(=O)N(C)C | inactive
CCOP(=S)(OCC)Oc1ccc(Cl)cc1Cl | inactive
CCC(C)c1cc(C(C)(C)C)cc(-n2nc3ccccc3n2)c1O (stereo not drawn) | inactive
C=COCCCl | inactive
CC(CC(C(N)=O)(c1ccccc1)c1ccccc1)N(C)C (stereo not drawn) | inactive
O=[N+]([O-])c1ccccc1CCl | inactive
CC(C)(O)c1cnn2c(-c3ccc(F)c(-c4c(F)cccc4C#N)c3)cnc2n1 | inactive

test: cAMP Responsive Elements (CRE) small molecule agonists, cell-based qHTS assay: qHTS cell viability counter screen (AID 2060914); settings: CRE-bla HEK293T viability, CellTiter-Glo luminescence, 5 h; series mostly up to 92.4 µM;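 further: viability read after 3 h of compound exposure; nearly all actives have a fitted effect of over 50% in size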
Method in brief: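 HEK 293T CRE-bla; DMEM + 10% dialyzed FBS, 25 mM HEPES; 18 h pre-incubation; compound 3 h, 37 °C/5% CO2; CellTiter-Glo added after reporter read; luminescence after 30 min RT.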

Compound | Potency
CCSC(=O)Cl | inactive
CC(C)(O)C(=O)Nc1ccc([N+](=O)[O-])c(C(F)(F)F)c1 | inactive
O=[N+]([O-])C(Br)Br | inactive
Cc1ccc(N)cc1Cl | inactive
CCOc1nc(F)cc2nc(S(=O)(=O)Nc3c(Cl)cccc3Cl)nn12 | inactive
Nc1ccc([N+](=O)[O-])cc1[N+](=O)[O-] | inactive
CN1C(=S)CN=C(c2ccccc2)c2cc(Cl)ccc21 | inactive
CC(=O)C(Cl)Cl | inactive
c1ccc2c(c1)sc1ccccc12 | inactive
CCC1(CC)C(=O)C=CNC1=O | inactive
CCN[C@@H](C)Cc1cccc(C(F)(F)F)c1 | inactive
CNc1cnn(-c2cccc(C(F)(F)F)c2)c(=O)c1Cl | inactive
CCCN(CCOc1c(Cl)cc(Cl)cc1Cl)C(=O)n1ccnc1 | inactive
CCC(C)(C#N)N=NC(C)(C#N)CC (stereo not drawn) | inactive
Clc1ccc(-c2ccccc2)cc1 | inactive
Cc1ncc(CNC(=O)N(CCCl)N=O)c(N)n1 | inactive
Cc1nnc2n1-c1sc(CCc3ccc(CC(C)C)cc3)cc1C(c1ccccc1Cl)=NC2C (stereo not drawn) | inactive
CCC(=O)C(CC(C)N(C)C)(c1ccccc1)c1ccccc1 (stereo not drawn) | inactive
CCC/C=N/O | inactive
CSCCCN=C=S | inactive

Compound | Potency
C=CC[C@]1(O)CC[C@H]2[C@@H]3CCC4=CC(=O)CCC4=C3C=C[C@@]21C | inactive
CC(C)(C)C(=O)C(Cl)Cl | inactive
CCC(C)n1c(=O)[nH]c(C)c(Br)c1=O (stereo not drawn) | inactive
c1ccc(OP(Oc2ccccc2)Oc2ccccc2)cc1 | inactive
CN(C)CCc1c[nH]c2ccccc12 | inactive
COc1ccc2c(c1OC)C(=O)O[C@@H]2[C@H]1c2cc3c(cc2CCN1C)OCO3 | inactive
Cc1nnc2n1-c1sc(CCC(=O)N3CCOCC3)cc1C(c1ccccc1Cl)=NC2 | inactive
Cc1ccc(Cl)c(O)c1 | inactive
O=C(O)c1nn(Cc2ccc(Cl)cc2Cl)c2ccccc12 | inactive
CCN(CC)C1CCCCC1 | inactive
CN1CC[C@]23c4c5ccc(O)c4O[C@H]2[C@@H](O)C=C[C@H]3[C@H]1C5 | inactive
CC(C)(C)NC[C@H](O)c1ccc(O)cc1Cl | inactive
CNC(=O)O/N=C(\SC)C(=O)N(C)C | inactive
CCOP(=S)(OCC)Oc1ccc(Cl)cc1Cl | inactive
CCC(C)c1cc(C(C)(C)C)cc(-n2nc3ccccc3n2)c1O (stereo not drawn) | inactive
C=COCCCl | inactive
CC(CC(C(N)=O)(c1ccccc1)c1ccccc1)N(C)C (stereo not drawn) | inactive
O=[N+]([O-])c1ccccc1CCl | inactive
CC(C)(O)c1cnn2c(-c3ccc(F)c(-c4c(F)cccc4C#N)c3)cnc2n1 | inactive
